MCF10A rerep = A quantitative high throughput screen for small molecules that induce DNA re-replication in MCF 10a normal breast cells | MCF 10A DNA re-replication, Hoechst nuclear intensity, 48 h | Potency, µM (titrated, usually from 46.1 µM), for inactives: at the highest dose activity, positive = re-replication, usual class: activators | 350,000 tested, 2.9% active | AID 624296, 2012; note: % of control where 0% means no effect; nearly all actives have a fitted effect of over 50% in size
KB-3-1 tox = qHTS assay for MDR1-selective chemotherapeutics: Primary screen using the parental adenocarcinoma cell KB-3-1 | KB-3-1 viability, CellTiter-Glo ATP luminescence, 72 h | Potency, µM (series often up to 46.1 µM), usual class: cytotoxic | 400,000 tested, 1.4% active | AID 1347075, 2019; note: % is set by controls: 0 for no effect and ±100 for the full control effect; nearly all actives have a fitted effect of over 60% in size
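KB-3-1 cells, DMEM (no phenol red) + 10% FBS; compound by pin transfer, 72 h, 37 °C. Readout: CellTiter-Glo luminescence after 10 min. Data normalized, curve-fitted.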
RGS4 inh = Inhibitors of Regulator of G Protein Signaling (RGS) 4: qHTS. Regulator of G-protein signaling 4 (Homo sapiens), P49798. Transcreener GDP fluorescence polarization, RGS4-accelerated GTP hydrolysis. Potency, µM (doses to about 114 µM), for inactives: at the highest dose activity change, negative = inhibition, most hits filed as inhibitors. 390,000 tested, 0.039% active; note: % is set by controls: 0 for no effect and ±100 for the full control effect; nearly all actives have a fitted effect of over 75% in size
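MLSMR compounds (23 nl, pin-transferred) preincubated 10 min at room temperature with a 500nM (2x) first reagent, then RGS4 at 900nM (2x) plus Transcreener GDP mix added; fluorescence polarization (620/688 nm) read before and after 90 min at 30 °C.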
SW480 rereplic = A quantitative high throughput screen for small molecules that induce DNA re-replication in SW480 colon adenocarcinoma cells | SW480 DNA re-replication, Hoechst DNA content imaging, 48 h | Potency, µM (series often up to 46.1 µM), inactives show at the top dose re-replication activation, most hits filed as activators | 340,000 tested, 1.8% active | AID 624297, 2012; note: % of control where 0% means no effect; nearly all actives have a fitted effect of over 55% in size
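Compounds, transferred as 23 nL by pin tool, were incubated with cells for 48 hr; DNA content per nucleus was then quantified by Hoechst staining and fluorescence plate imaging.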
KB-V1 cytotox = qHTS assay for MDR1-selective chemotherapeutics: Primary screen using the drug-selected MDR subline cells KB-V1 | Potency, µM (top dose mostly 46.1 µM), most hits filed as cytotoxic | 400,000 tested, 3.4% active | KB-V1 MDR cells viability, CellTiter-Glo, 72 h; note: % is set by controls: 0 for no effect and ±100 for the full control effect; nearly all actives have a fitted effect of over 60% in size
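Luminescent ATP read-out (CellTiter-Glo, 10 min) measures survival of drug-selected KB-V1 MDR cells after 72 h, 37 degrees C compound exposure. Medium: phenol-red-free DMEM, 10% FBS. Values from fitted concentration-response curves.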
TSG101-PTAP inh = qHTS Assay for Iinhibitors of HIV-1 Budding by Blocking the Interaction of PTAP/TSG101; Tumor susceptibility gene 101 protein (Homo sapiens), Q99816; Fluorescence polarization, FITC-PTAP peptide / Tsg101 binding; Potency, µM (series often up to 115 µM), without a hit: at the top dose activity change, negative = inhibition, hits mostly inhibitors; 340,000 tested, under 10 active; AID 493005, 2010; active = well fitted inhibition curve with a large enough effect in the main read-out, with a control signal flat, not every such curve was filed as active; inconclusive = small, poorly fitted or top-dose-only effect, or effect the other way, or a change in a side signal; inactive = no such curve, though single readings can be large or run the other way; note: % of control where 0% means no effect
Target sequence (Q99816 whole entry, looked up): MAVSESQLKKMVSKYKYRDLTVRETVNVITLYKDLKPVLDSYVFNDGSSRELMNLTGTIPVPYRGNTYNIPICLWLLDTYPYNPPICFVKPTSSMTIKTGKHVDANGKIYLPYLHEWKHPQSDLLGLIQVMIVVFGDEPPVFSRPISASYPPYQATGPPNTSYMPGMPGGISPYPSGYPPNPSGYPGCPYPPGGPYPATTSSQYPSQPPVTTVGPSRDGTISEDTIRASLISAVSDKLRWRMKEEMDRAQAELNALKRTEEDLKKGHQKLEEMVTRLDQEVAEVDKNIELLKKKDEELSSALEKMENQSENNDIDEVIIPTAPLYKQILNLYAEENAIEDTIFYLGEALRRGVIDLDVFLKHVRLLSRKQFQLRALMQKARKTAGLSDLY
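FP read-out: FITC-PTAP peptide, 50 nM final, binding Tsg101 binding domain, 10 uM final; 20 min, r.t.; 10 mM HEPES pH 7.5, 0.15 M NaCl, 0.01% Tween 20, 3 mM EDTA, 0.1 mM TCEP.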
Starred values were filed as active, the others as inactive; i = inactive; ? = inconclusive; . = no result given; [ ] = another dose, or the depositor's remark. Hits are enriched below; roughly 6.6% of the tested compounds scored in any of these assays. Unless noted, calls come from the whole dose curve; as a rule, active = well fitted curve in the direction sought with a large enough effect; inconclusive = small, poorly fitted or top-dose-only effect, or another doubt; inactive = no such curve, though single readings can be large; an effect the other way counts as inactive or inconclusive. Potency is the fitted concentration of half-maximal effect.

SMILES	MCF10A rerep	KB-3-1 tox	RGS4 inh	SW480 rereplic	KB-V1 cytotox	TSG101-PTAP inh
Cc1nnc(SCC(=O)Nc2ccc([N+](=O)[O-])cc2)n1CC1CCCO1 (stereo not given)	3%	i	-8%	23µM*	i	-4%
COc1cccc(N2CC(=O)Nc3c(oc4nc(-c5ccccc5)cc(C)c34)C2=O)c1	5%	i	30%	0%	i	-6%
O=C(CN(c1ccccc1F)S(=O)(=O)c1ccccc1)NC1CCCCCC1	-1%	i	-9%	1%	4.6µM*	2%
CCNC(=S)NNC(=O)c1csc2ccccc12	2%	?	-36%	-2%	?	-7%
O=c1c2cc(N3CCOCC3)ccc2[nH]c(=S)n1Cc1ccco1	?	i	?	?	13µM*	-7%
O=C(Nc1ccc2c(c1)C(=O)N(CC1CCCO1)C2=O)c1ccc(Cl)c(Cl)c1 (stereo not given)	13%	i	-15%	-1%	21µM*	-6%
CC(C)(C)c1ccc(C(=O)Nc2onc3c2CCCC3)cc1	.	i	15%	.	i	.
Cn1cnnc1Sc1nc([N+](=O)[O-])nn1C	2%	i	-10%	-116%	i	0%
Cc1cc(C)nc(Sc2nc(Nc3ccccc3)nc(Sc3nc(C)cc(C)n3)n2)n1	?	21µM*	?	?	?	-6%
O=C(CSc1nc2ccc(Cl)cc2[nH]1)NCc1ccco1	?	i	5%	-2%	?	1%
N#Cc1ccc(/C=C/C(=O)c2ccco2)cc1	?	i	?	?	i	-1%
O=C(CNC(=O)C1CCCCC1)OCc1ccccc1	.	?	2%	.	?	.
COc1cccc(CNC(=O)CCc2c(C)c3cc4c(C)coc4cc3oc2=O)c1	.	i	-4%	.	i	.
CCN(c1ccccc1)S(=O)(=O)c1ccc(Cl)c(NC(=O)CN(C)C2CCN(C)CC2)c1	?	?	-2%	?	i	2%
Brc1ccc(-c2nn3c(-c4ccccn4)nnc3s2)o1	3%	?	-36%	-8%	18µM*	-5%
Cc1ccc(S(=O)(=O)c2cn(Cc3ccccc3)c3cc(N4CCCC4)c(F)cc3c2=O)cc1C	.	i	-13%	.	i	.
O=[N+]([O-])c1ccc(O)c(/C=N/NC(=S)Nc2ccc(Cl)cc2Cl)c1	23%	?	-36%	?	i	-1%
O/N=C(/C[n+]1ccsc1)c1ccc(I)cc1	.	i	.	.	i	.
CCOC(=O)C1=C(C)N=c2s/c(=C\c3ccc(OCC(=O)O)cc3)c(=O)n2C1c1ccc(Cl)cc1 (stereo not given)	18µM*	i	?	-56%[1.84 µM]	i	?
COc1ccc(C(=O)NC(=S)NNC(=O)c2cnccn2)cc1	6.5µM*	?	-37%	1%	i	-4%
COc1ccc(CNC(=O)c2ccc(-c3nc(CSc4ccc(C)cc4)c(C)o3)cc2)c(OC)c1	.	i	19%	.	i	.
O=C(CSc1cc(Cl)ccc1Cl)NC1CCCc2ccccc21 (stereo not given)	?	i	15%	?	i	3%
Cc1cc(C)c(OCCCCNCc2ccccc2)c(Cl)c1	23µM*	?	1%	?	8.2µM*	-3%
O=C(Nc1ccc(F)cc1)NC1(C(=O)NCc2ccc3c(c2)OCO3)CCCCC1	?	i	-9%	0%	16µM*	-4%
O=C(CSc1ccccc1C(=O)O)NC1CCCCCC1	6%	i	7%	-30%	i	-4%
Nc1c(C(=O)NCC2CCCO2)c2nc3ccccc3nc2n1/N=C/c1ccncc1 (stereo not given)	25%	i	-23%[11.4 µM]	-3%	i	-3%
Cc1cc2nc(-c3cccc(NC(=O)CSc4ccc(Cl)cc4)c3)oc2cc1C	.	i	-5%	.	i	.

Source: PubChem BioAssay (National Center for Advancing Translational Sciences (NCATS))
